This passage reports inhibition results from PubChem BioAssay AID1220 (Sanford-Burnham Center for Chemical Genomics, 2008).

Hit rate of the full screen: of about 190,000 compounds, about 1,300 (0.68%) were called active. Rule as the data show it: active = inhibition above about 50%; inactive = the rest. For the sample, actives were picked, then their nearest neighbours and some compounds at random.

For orientation: inhibition means the relative decrease from the control value, in per cent.

The target of this assay is Mannose-6-phosphate isomerase (Homo sapiens) (UniProt P34949). Briefly: human PMI inhibitors, high substrate, primary screen, biochemical, fluorescence intensity, high mannose 6-phosphate (AID 1220). The conditions noted are these: recombinant PMI enzyme, coupled fluorescence intensity; at 20 µM; active compounds read high.
Chain of Mannose-6-phosphate isomerase (Homo sapiens) (P34949 whole entry, looked up): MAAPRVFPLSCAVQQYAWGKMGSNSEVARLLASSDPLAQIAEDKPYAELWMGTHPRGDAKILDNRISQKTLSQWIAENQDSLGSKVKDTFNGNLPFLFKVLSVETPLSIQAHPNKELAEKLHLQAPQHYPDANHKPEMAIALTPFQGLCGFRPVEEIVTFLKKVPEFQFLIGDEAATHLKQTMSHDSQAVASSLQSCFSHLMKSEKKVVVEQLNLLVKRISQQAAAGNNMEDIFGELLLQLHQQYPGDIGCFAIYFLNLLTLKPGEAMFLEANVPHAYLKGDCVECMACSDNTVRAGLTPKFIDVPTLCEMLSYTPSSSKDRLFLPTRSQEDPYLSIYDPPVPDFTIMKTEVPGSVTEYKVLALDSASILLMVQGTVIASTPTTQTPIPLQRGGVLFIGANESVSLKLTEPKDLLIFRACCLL
For `Cc1nc2cc(NCc3nc4ccccc4n3Cc3ccccc3)ccc2n1C`, the inhibition was 20% (inactive).

For the compound `COc1ccc(NC(=O)Cn2cc(S(=O)(=O)Cc3ccccc3)c3ccccc32)c(OC)c1`, the inhibition was 16.9% (inactive).

Take `CCN1C(=O)c2cccc3c(NC(=O)c4ccc(S(=O)(=O)N(C)C)cc4)ccc1c23`: the inhibition is 13.6% (inactive).

Regarding `CN(C)/C=N/c1nc(-c2ccc3c(c2)OCO3)cs1`, the inhibition was 7.4% (inactive).

Regarding `Cc1ccccc1NC(=S)Nc1ccc2cn[nH]c2c1`, the inhibition is 61.3% (active).

Consider `CC(C)(C)c1csc(NC(=O)Nc2ccccc2)n1`, for which the inhibition is 7.8% (inactive).

Turning to `CN1CCc2c(C#N)c(N3CCCCC3)nc(NCc3ccccc3)c2C1`, the inhibition is 53% (active).

For the compound `O=C(C[n+]1ccc(-c2cc(C(=O)Nc3cccc(C(F)(F)F)c3)c3ccccc3n2)cc1)c1cccc([N+](=O)[O-])c1`, the inhibition is -6.2% (inactive).

On to `Nc1c(C(=O)NCC2CCCO2)c2nc3ccccc3nc2n1-c1ccccc1` (centres undefined), for which the inhibition was 60.3% (active).

Turning to `C(=Nc1ccc(Nc2ccccc2)cc1)c1ccc2ccccc2c1`, the inhibition is -17.3% (inactive).

Turning to `O=C(O)Cc1c(O)ccc2ccccc12`, the inhibition is 9.9% (inactive).

Take `Oc1c(Cl)cc(Cl)cc1/C=N/Nc1ncc(Br)cn1`: the inhibition is -22.9% (inactive).

Consider `CCN1/C(=C/c2ccc3ccccc3[n+]2CC)C=Cc2ccccc21`, for which the inhibition is 17.7% (inactive).

On to `CCCc1nc2c(sc3nc4c(cc32)COC(C)(C)C4)c(=O)n1CCN(CC)CC`, for which the inhibition is -0.7% (inactive).

In the case of `CC1=C(C(=O)OCC2CCCO2)C(c2coc3ccccc3c2=O)C2=C(CC(C)(C)CC2=O)N1` (centres undefined), the inhibition was -4.3% (inactive).

With `Oc1ccc2ccccc2c1/C=N/n1cnnc1`, the inhibition was 40.6% (inactive).

In the case of `Cc1cc(S(=O)(=O)Nc2ccc(F)cc2)c(C)s1`, the inhibition is 5% (inactive).

As to `Cc1nn(-c2ccccc2)c2c1C1(C(=O)N3c4c(cccc41)C(C)CC3(C)C)C(C#N)=C(N)O2` (centres undefined), the inhibition was 21% (inactive).

Turning to `Cc1ccccc1N=Cc1c(O)n(-c2nccs2)c(=O)c2ccccc12`, the inhibition is 16.2% (inactive).

Regarding `CN(C)c1ccc(NC(=O)N2CCOCC2)cc1`, the inhibition was 63.7% (active).

As to `O=[N+]([O-])c1ccc(Cc2ccncc2)cc1`, the inhibition was -1.9% (inactive).

On to `Cc1cccc(OCC(=O)Nc2ccc3nc(C)sc3c2)c1`, for which the inhibition was -10.9% (inactive).

`CCCCNC(=S)Nc1ccccc1F`: the inhibition is 59% (active).

`CC(C)(C)CC(C)(C)c1ccc(O)c(CN2CCN(CCC#N)CC2)c1`: the inhibition is 4.7% (inactive).

On to `CN(CCO)c1cc(N2CCN(C(=O)c3ccco3)CC2)c2nonc2c1[N+](=O)[O-]`, for which the inhibition is 12.4% (inactive).

Regarding `O=c1oc2c(CN3CCOCC3)c(O)ccc2c2c1CCC2`, the inhibition is 14.1% (inactive).

Take `O=[N+]([O-])c1ccc(/C=N/Nc2nc(N3CCOCC3)nc(N3CCOCC3)n2)cc1`: the inhibition was -1.5% (inactive).

`CN(C)C(=S)Nc1ccc2ccccc2c1`: the inhibition is 3.2% (inactive).

For `CCN1CCc2c(C#N)c(N3CCOCC3)nc(N3CCOCC3)c2C1`, the inhibition was -3% (inactive).

In the case of `CCN1CCN(c2cc(C)c3cc(NC(=O)c4ccc(Br)o4)ccc3n2)CC1`, the inhibition is -5.1% (inactive).

Turning to `CCCS(=O)(=O)c1c(S(=O)(=O)CCC)c2ccc(C(N)=O)cn2c1C(=O)c1ccc(OC)cc1`, the inhibition is 14% (inactive).

`COc1cc(NC(=O)Cn2cnc3ccccc3c2=O)c(OC)cc1Cl`: the inhibition was 14.9% (inactive).

Turning to `O=C(Cc1c(Cl)cccc1Cl)OCC(=O)N1CCc2ccccc2C1`, the inhibition is -1% (inactive).

As to `Brc1ccc(C2=Nc3cccc4cccc(c34)N2)o1`, the inhibition was 12.1% (inactive).

Take `CC1=C(C#N)C(=O)NC(=O)/C1=C\c1ccc(-c2cc(C)c(C)cc2[N+](=O)[O-])o1`: the inhibition was 52.8% (active).

As for `CCN(c1cccc(C)c1)C(C(=O)Nc1ccc(OC)cc1)c1cc2c(cc1[N+](=O)[O-])OCO2` (centres undefined), the inhibition is 54.3% (active).

For the compound `Fc1ccc2nc(C3CCN(Cc4nc(CC5CC5)no4)CC3)[nH]c2c1`, the inhibition was -5.1% (inactive).

As for `O=C(O)CCN1C(=O)/C(=C\c2ccc(-c3nc4ccccc4s3)o2)SC1=S`, the inhibition is 7.1% (inactive).

Consider `COc1cc(N/C=C2\CC(=O)NC(C)=C2C#N)cc(OC)c1OC`, for which the inhibition is 70.9% (active).

Turning to `C=CCn1c(N)c(C(=O)Nc2ccccc2)c2nc3ccccc3nc21`, the inhibition was 13.4% (inactive).

Take `O=C(Cc1csc(N2CCOCC2)n1)N/N=C/c1cccc(O)c1`: the inhibition is 6.6% (inactive).

Consider `COC(=O)C1=C(C)N(Cc2ccc(C)cc2)C(=O)/C1=C\c1cc(OC)c(OC)c(OC)c1`, for which the inhibition is 23.1% (inactive).

For `CC(=O)N1c2ccccc2NC2=C(C(=O)CCC2)C1c1cccnc1` (centres undefined), the inhibition is 6.7% (inactive).

In the case of `COCCN1CC(=O)N(c2cccc(C)c2C)C(c2ccc(Cl)cc2)C1=O` (centres undefined), the inhibition is -1.2% (inactive).

Consider `CCCC(=O)c1ccc(N2CCN(C(=O)c3ccc(Br)cc3)CC2)c(F)c1`, for which the inhibition was -2.3% (inactive).

Regarding `Cc1cc(=O)[nH]c2c(N=Nc3ccc(O)cc3)c(N)nn12`, the inhibition is 45.7% (inactive).

On to `COc1ccc(S(=O)(=O)N2CCOC2CNC(=O)C(=O)NCCc2ccc(OC)c(OC)c2)cc1C` (centres undefined), for which the inhibition is 52.2% (active).

As to `CC1CCN(c2ccccc2N)CC1`, the inhibition was 2% (inactive).

With `CCOc1cc(N2CCOCC2)c(OCC)cc1NC(=O)COc1ccccc1[N+](=O)[O-]`, the inhibition was 23.9% (inactive).

Take `O=C(O)c1cc(-c2ccccc2)n(-c2ccc(Cl)cc2)n1`: the inhibition was -7.9% (inactive).

As to `CCN(CC)c1ccc(N=Cc2cc(Br)ccc2O)cc1`, the inhibition is 63.1% (active).

Regarding `O=C(O)CSCC(=O)Nc1ccc(Cl)cc1C(F)(F)F`, the inhibition is -0.6% (inactive).

With `Cc1sc2ncnc(SCC(=O)N3CCN(C(=O)c4ccco4)CC3)c2c1C`, the inhibition is 6.2% (inactive).

Turning to `Cc1ccc(NC2=C/C(=N/S(=O)(=O)c3cccs3)c3ccccc3C2=O)cc1`, the inhibition was 47.9% (inactive).

In the case of `O=C(CCCN1C(=O)/C(=C\c2ccco2)SC1=S)Nc1ccc2ccccc2c1`, the inhibition is -8.1% (inactive).

Turning to `Oc1c(C(c2ccccn2)N2CCCCC2)cc(Cl)c2cccnc12` (centres undefined), the inhibition is 32.5% (inactive).

Take `CONC(=O)c1cc(OCC(F)(F)F)ccc1OCC(F)(F)F`: the inhibition is -7.9% (inactive).

Turning to `CC(C)OC(=O)c1cc(NC(=S)Nc2ccc([N+](=O)[O-])cc2)cc(C(=O)OC(C)C)c1`, the inhibition was 4% (inactive).

For the compound `Cc1ccc(C(=O)/C=C/c2c[nH]c3ccccc23)cc1`, the inhibition was 54.4% (active).

Consider `Nc1nc2nccc(-c3ccccn3)n2n1`, for which the inhibition is 4.4% (inactive).

With `Cn1c(/N=C/c2cc(Cl)ccc2O)nc2ccccc21`, the inhibition was 49.3% (inactive).

Consider `CC1=C(C#N)C(=O)NC(=O)/C1=C\c1ccc(-c2ccc(C)cc2[N+](=O)[O-])o1`, for which the inhibition is 48.6% (inactive).

In the case of `O=C1/C(=C\c2ccco2)SC(=S)N1c1ccccc1`, the inhibition was 51.3% (active).

On to `COc1ccc(N2C(=O)N(Cc3cccc(F)c3)c3ccccc3S2(=O)=O)cc1`, for which the inhibition is 0.3% (inactive).
